CRFBP-R2 agonist – CRF-BP/CRF-R2 complex agonism; HEK293 CRF-R2/CRF-BP, calcium dye fluorescence (FLIPR); percent of saturating CRF peptide response; activation, % at 13.2 µM; 350,000 tested, 0.46% active;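 active = activation of at least 50%, plus an integration ratio under a set limit after plate pattern correction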;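 note: plate controls were neutral control wells without compound for no effect and CRF at EC100 for full effect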
H9c2 protect – protects H9c2 cardiomyocytes from peroxide injury | H2O2 injury protection, ATPLite, 2 h | protection from H2O2 cell death, % at 20 µM | 360,000 tested, 0.63% active;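 active = compounds giving at least 50% protection of heart cells from peroxide-induced death in the single-dose screen, raw or plate-pattern-corrected value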;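 note: 0% = DMSO wells with peroxide and 100% = DMSO wells without peroxide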
PfGluPho inh – PfG6PD (Plasmodium falciparum) enzyme inhibition. PfGluPho enzyme, NADPH resazurin-diaphorase fluorescence. inhibition, % at 20 µM. 350,000 tested, 0.78% active;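 active = inhibition reaching at least a set limit at 20 µM in the primary screen, cut at about 59% in these data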;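 note: 0% = DMSO wells with substrate and 100% = DMSO wells lacking glucose-6-phosphate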
FAS TE block – FAS thioesterase (human) inhibition | recombinant FAS-TE, OMFH fluorogenic substrate, fluorescence endpoint | inhibition, % at 15 µM | 360,000 tested, 0.67% active | AID 602261 | P49327;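 active = compounds whose normalised, plate-corrected inhibition of enzyme fluorescence in the single-dose primary screen is 50% or more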;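 note: 0% = DMSO with enzyme and 100% = substrate without enzyme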
CRFBP-R2 block – blocks CRF-induced signaling of the CRF-BP/CRF-R2 complex | HEK293 CRF-R2/CRF-BP, CRF-induced calcium fluorescence | inhibition, % at 11.8 µM | 350,000 tested, 0.59% active | AID 588475;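 active = inhibition of the ligand-induced calcium signal above about 50% at the single tested concentration, limit read from the data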
aDG glyco up – alpha-DG glycosylation activation; Pro5-aDG cells, alpha-DG glycosylation AlphaScreen (IIH6); 0% Pro5, 100% B10-LARGE cell signal; activation, % at 10 µM; 360,000 tested, 0.22% active;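 active = activation of at least 8% versus controls, or a plate z-score of at least 8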;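 note: Pro5 are CHO cells carrying HIG-tagged alpha-DG that lacks glycosylation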
PfG6PD confirm – confirmation of Plasmodium falciparum G6PD inhibitors; inhibition, % at 20 µM; AID 504753; 2,400 tested, 34% active; shares compounds with PfGluPho inh; recombinant PfGluPho, NADPH-diaphorase-resazurin fluorescence;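 active = inhibition of at least 50% at 20 µM in any single replicate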;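 note: 0% = DMSO with substrate and 100% = DMSO lacking glucose-6-phosphate substrate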
Diaphorase 10uM – inhibits diaphorase or oxidizes, flagging false PfG6PD hits | inhibition, % at 20 µM | AID 504862 | 820 tested, 39% active | diaphorase-coupled resazurin reduction, fluorescence, NADPH 10 uM | shares compounds with PfGluPho inh;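 active = average inhibition reaching 50% or more with the compound at 20 µM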;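 note: resorufin red fluorescence formed as diaphorase reduces resazurin using NADPH; 0% = DMSO with enzyme and 100% = DMSO without enzyme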
Diaph ctr 30uM – counter-screen for P. falciparum G6PD inhibitors: diaphorase inhibitors, oxidizers. shares compounds with PfGluPho inh. 820 tested, 29% active. Diaphorase/resazurin coupled assay, resorufin fluorescence, 30 uM NADPH. inhibition, % at 20 µM;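 active = inhibition averaging 50% or more, tested at 20 µM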;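 note: 0% = DMSO with enzyme and 100% = DMSO wells lacking diaphorase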
* = called active by the depositor; x = not tested or not shown. Most compounds without a hit are left out; they make up all but 3.2% or so of the library.

SMILES | CRFBP-R2 agonist | H9c2 protect | PfGluPho inh | FAS TE block | CRFBP-R2 block | aDG glyco up | PfG6PD confirm | Diaphorase 10uM | Diaph ctr 30uM
NC(=O)N/N=C/c1cn(-c2ccccc2)nc1-c1cccs1 | 0.0 | -9.4 | 4.5 | 3.4 | -12.6 | 0.0 | x | x | x
Cc1cc(-n2c(C)cc(C(=O)CSc3ccccn3)c2C)no1 | 0.0 | -2.2 | 67.4* | -1.9 | -8.2 | 0.0 | 22.7 | x | x
CCOc1ccccc1/C=C(\C#N)C1=CCCC1 | 0.3 | -4.0 | -4.6 | -2.2 | -0.7 | 0.0 | x | x | x
O=C(CSc1nc2cc(Cl)ccc2s1)c1ccco1 | -3.6 | -4.5 | 113.5* | 23.4 | 4.6 | -0.2 | 56.2* | 44.5 | 28.8
O=C(CN(Cc1ccc(Br)cc1)S(=O)(=O)c1ccccc1)NCc1cccnc1 | -1.6 | 8.1 | 63.4* | 4.5 | -31.8 | 4.7 | 27.1 | x | x
S=c1ncc2[nH]c(=S)[nH]c2[nH]1 | 2.5 | 0.9 | 68.3* | -9.0 | 5.0 | 0.1 | 59.0* | -21.0 | 2.0
CC(C)c1nc2oc3c(NCC4CCCO4)ncnc3c2c2c1COC(C)(C)C2 (stereo unspecified) | -3.5 | 27.6 | 65.6* | -1.4 | 3.1 | 0.1 | 37.4 | x | x
O=[N+]([O-])c1ccc(Sc2cccc3cccnc23)c2cccnc12 | 8.6 | -0.6 | 94.3* | 17.8 | -12.5 | 3.5 | 52.6* | 66.4* | 46.4
COc1cccc(Nc2nc(Nc3ccc(Cl)c(C(=O)O)c3)nc(C)c2[N+](=O)[O-])c1 | 2.5 | 2.1 | -4.7 | 33.1 | 5.5 | 0.3 | x | x | x
CC1CC(C)(C)N(C(=O)CN2CCN(C)CC2)c2ccccc21 (stereo unspecified) | 0.7 | -5.5 | -7.3 | -5.9 | -8.9 | 0.2 | x | x | x
O=C(COc1cccc(C(F)(F)F)c1)N1CCN(c2ccccc2O)CC1 | -0.3 | 1.3 | 13.6 | 4.2 | -24.3 | -0.1 | x | x | x
CCSc1nnc(NC(=O)c2ccc3c(c2)OCO3)s1 | 0.5 | -4.1 | 85.3* | -6.2 | -16.2 | -0.3 | 73.9* | 68.4* | 67.8*
CCSc1nc2cc(S(=O)(=O)N3CCOCC3)ccc2o1 | -0.3 | -4.7 | 70.6* | -3.8 | -15.2 | 0.0 | 49.9* | -17.7 | -20.9
CC(C)c1ccc(NC(=O)c2csnn2)cc1 | 0.2 | -14.7 | 13.9 | 0.8 | -38.2 | 0.0 | x | x | x
O=C(CN1CCN(c2ccc(O)cc2)CC1)Nc1ccccc1C(=O)NCCc1ccccc1 | -2.0 | 45.4 | 70.3* | 5.5 | 3.1 | -0.8 | 34.4 | x | x
Cc1[nH]c(C)c(S(=O)(=O)N2CCN(c3cccc(Cl)c3)CC2)c1C(=O)N1CCCC1 | 0.0 | -4.1 | -0.7 | -3.7 | -13.8 | -0.3 | x | x | x
Cc1ncc([N+](=O)[O-])n1CC(=O)Nc1ccccc1Cl | -1.5 | -0.2 | 3.0 | -5.2 | -0.3 | 0.0 | x | x | x
COc1ccc(-c2cn3c(C)c(C(=O)Nc4ccncc4)sc3n2)cc1 | 2.6 | -20.3 | 65.1* | -0.4 | 20.3 | 4.2 | 18.9 | x | x
Cc1cccc(C)c1NC(=O)C1CCN(S(C)(=O)=O)CC1 | -1.8 | 3.3 | -2.9 | -4.9 | 15.8 | -0.1 | x | x | x
CC1CCCCC12NC(=S)N(c1ccccc1)N2 (stereo unspecified) | -1.9 | -3.4 | 60.1* | -5.9 | 5.4 | -0.2 | -8.1 | x | x
Cc1ccc(C(=O)Nc2ccncc2)cc1[N+](=O)[O-] | 0.6 | -7.9 | 6.0 | 0.2 | 26.7 | 0.1 | x | x | x
COc1ccc(C(CNC(=O)C2COc3ccccc3O2)N2CCCC2)cc1 (stereo unspecified) | -0.8 | 8.0 | 5.3 | -5.2 | 4.1 | -0.3 | x | x | x
O=C1/C(=C/Nc2ccc3c(c2)OCO3)CCc2ccccc21 | 1.7 | -24.5 | 88.0* | -7.1 | -13.0 | 0.3 | 40.9 | x | x

Bioassay records deposited in PubChem by Sanford-Burnham Center for Chemical Genomics.
